Source: PubChem BioAssay
AI-2 QS modul – Vibrio harveyi AI-2 quorum sensing modulators, primary screen, JMH597 strain, luminescence/OD600 ratio; Vibrio harveyi JMH597 AI-2 luminescence/OD600 ratio, 9 h; active compounds read low; strain lacks LuxN and CqsS sensors; 0 = neutral-control median; activity change, % at 7.5 µM; 300,000 tested, 0.4% active; AID 2094, 2009; in the data active means activity change below about -75%, passing the limit was not always enough; inconclusive means no clear call, values can overlap the other calls;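 further: luminescence divided by OD600 gain over 9 h not by final OD600 alone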
GRIN3A LBD mod – binders of NR3A ligand-binding domain, primary screen, biophysical, differential scanning fluorimetry, uHTS | Tm shift relative to glycine control, % at 25 µM | NR3A LBD differential scanning fluorimetry, Tm shift; 0% = protein alone, 100% = glycine-bound protein | 340,000 tested, 2.5% active | Glutamate receptor ionotropic, NMDA 3A (GRIN3A) ligand-binding domain | AID 1259313, 2017;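 active means melting temperature shift of at least 10% of the positive control shift, at one fixed dose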
NTR1 ag – agonists of human NTR1, primary screen, imaging, U2OS cells, beta-arrestin-GFP, high content. NTR1-U2OS beta-arrestin-GFP spot imaging, agonist mode. activation, % at 20 µM. 330,000 tested, 0.17% active. AID 493036, 2011;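 active means activation at or above 40% of the spot to cytoplasm intensity ratio, with at least 20 cells analyzed; inconclusive means wells under 20 cells, flagged as cytotoxic or low count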
SUMO Mot1 rescue – yeast Mot1-301 growth rescue at high temperature, primary screen, SUMOylation pathway inhibitor project, S. cerevisiae, ATP luminescence, 38.5C | AID 2716, 2010 | S. cerevisiae Mot1-301 growth rescue; percent above DMSO median, 100 means doubled | 320,000 tested, 1% active | growth rescue, % at 18.8 µM;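 active means every valid replicate shows activation above 250% relative to neutral control wells; inactive means the rest, any valid replicate at or below 250%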
AHR activator – AHR activators, primary screen, cell-based, luminescence, luciferase reporter, human | 320,000 tested, 2.5% active | Aryl hydrocarbon receptor (Homo sapiens), P35869 | activation, % at 5 µM | AID 2796, 2010 | AHR-responsive luciferase reporter cells; in the data active means activation above about 47%
Target sequence (P35869 whole entry, looked up): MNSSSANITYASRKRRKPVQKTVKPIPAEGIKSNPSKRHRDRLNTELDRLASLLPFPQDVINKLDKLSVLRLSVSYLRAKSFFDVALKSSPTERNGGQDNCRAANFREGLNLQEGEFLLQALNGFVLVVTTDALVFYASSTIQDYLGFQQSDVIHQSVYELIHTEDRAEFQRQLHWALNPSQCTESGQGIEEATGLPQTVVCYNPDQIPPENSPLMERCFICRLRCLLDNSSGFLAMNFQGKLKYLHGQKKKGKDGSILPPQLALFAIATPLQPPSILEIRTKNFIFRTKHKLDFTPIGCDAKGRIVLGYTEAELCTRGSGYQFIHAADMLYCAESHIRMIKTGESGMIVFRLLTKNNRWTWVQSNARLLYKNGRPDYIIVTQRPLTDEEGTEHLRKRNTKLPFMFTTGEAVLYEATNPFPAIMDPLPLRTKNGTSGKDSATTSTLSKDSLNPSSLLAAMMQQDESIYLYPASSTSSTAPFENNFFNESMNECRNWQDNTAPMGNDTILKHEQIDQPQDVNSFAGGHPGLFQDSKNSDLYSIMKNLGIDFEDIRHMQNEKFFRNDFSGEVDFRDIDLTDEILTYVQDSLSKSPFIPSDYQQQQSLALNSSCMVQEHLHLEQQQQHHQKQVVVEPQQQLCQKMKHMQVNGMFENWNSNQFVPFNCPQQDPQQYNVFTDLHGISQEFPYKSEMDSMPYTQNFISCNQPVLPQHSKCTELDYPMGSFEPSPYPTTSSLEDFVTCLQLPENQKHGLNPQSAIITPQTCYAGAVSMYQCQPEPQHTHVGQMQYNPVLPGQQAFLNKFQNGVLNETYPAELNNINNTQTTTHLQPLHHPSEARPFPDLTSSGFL
H9c2 protect – cardioprotection against H2O2-induced cell death, primary screen, uHTS, H9c2 cells, ATPLite luminescence; H9c2 cardiomyocytes, H2O2 injury protection, 2 h; protection from H2O2 cell death, % at 20 µM; 360,000 tested, 0.63% active; AID 588492, 2011;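 active means compounds giving at least 50% protection of heart cells from peroxide-induced death in the single-dose screen, raw or plate-pattern-corrected value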
Large screens that a line does not name were inactive. Hits are enriched below; roughly 6.2% of the tested compounds scored in any of these assays.

COc1ccc2c(C(=O)c3ccc(C)cc3)n(Cc3ccc(C(N)=O)cc3)[n+]([O-])c2c1	none (no result: AI-2 QS modul)
CCCn1c2ccc(/C(C)=N\O)cc2c2cc(/C(C)=N/O)ccc21	AHR activator 48
CCCCCC(=O)Nc1ccc(-c2csc(C)n2)cc1	none
O=C(NNC(=O)c1cc(-c2cccnc2)nc2ccccc12)Nc1ccc(Cl)cc1	GRIN3A LBD mod 26
C[C@@H](NC(=O)c1nc[nH]c1C(=O)NCC(=O)OCc1ccccc1)c1ccccc1	H9c2 protect 92.4
CCOc1ccc(CCNC(=O)CSc2n[nH]c(N)n2)cc1OCC	SUMO Mot1 rescue 357
CCOC(=O)c1ccc(NS(=O)(=O)c2c(C)[nH]c(C)c2C(=O)N2CCCCC2)cc1	none
CCN(CC(=O)Nc1ccc(NC(C)=O)cc1)C(=O)/C=C/c1cn(-c2ccccc2)nc1-c1ccc(C)cc1	GRIN3A LBD mod 10.4
O=C(Nc1ccc(C(=O)N2CCCCC2)cc1)[C@H]1O[C@@H](n2ccc(=O)[nH]c2=O)[C@H](O)[C@@H]1O	none (no result: AI-2 QS modul, GRIN3A LBD mod, NTR1 ag, SUMO Mot1 rescue, AHR activator)
COc1ccc(CCCNC(=O)C2(C)Cc3c(-c4ccc(C(N)=O)cc4)ccnc3O2)cc1 (stereo not drawn)	none (no result: AI-2 QS modul, GRIN3A LBD mod, NTR1 ag, SUMO Mot1 rescue, AHR activator)
O=C(CN1CCN(S(=O)(=O)c2ccc(F)c(Cl)c2)CC1)N1CCNC1=O	none (no result: AI-2 QS modul)
CSC(=Nc1ccccc1)C(C#N)c1nc2ccccc2[nH]1 (stereo not drawn)	none
COc1ccc(CCNc2nc(-c3ccncc3)cs2)cc1OC	AHR activator 66
Cc1cccc(N2Cc3ccc(Br)cc3C2)c1	AHR activator 48
O=C1c2ccccc2C(=O)N1CCSc1nc2ccccc2c(=O)n1CCCN1CCOCC1	none
COc1ccc(NC(=O)N2CCN(c3nc(-c4cccc(OC)c4)cs3)CC2)cc1	none
O=C(O)c1ccc(Cl)cc1NC(=O)C1CCN(S(=O)(=O)c2cccs2)CC1	none (no result: AI-2 QS modul, GRIN3A LBD mod, NTR1 ag, SUMO Mot1 rescue, AHR activator)
Cc1ccc([C@H]2N[C@]3(CCCN(Cc4ccc(Br)cc4)C3=O)[C@H]3C(=O)N(Cc4ccccc4)C(=O)[C@@H]23)cc1	none (no result: AI-2 QS modul, GRIN3A LBD mod, NTR1 ag, SUMO Mot1 rescue, AHR activator)
Brc1ccc(-c2nc(-c3ccccn3)no2)o1	AHR activator 50.8
COc1cc(/C=C2/SC(=NCc3ccccc3)N(Cc3ccccc3)C2=O)ccc1O	GRIN3A LBD mod 13 (no result: SUMO Mot1 rescue)
O=C(NNC(=O)c1cc(-c2ccncc2)nc2ccccc12)Nc1ccc(F)cc1	none
CC(=O)Nc1ccc(NC(=O)CC2(CC(=O)N3CCOCC3)CCCC2)cc1	none (no result: AI-2 QS modul, SUMO Mot1 rescue, AHR activator)
COc1c2c(c(CCC(=O)O)c3c1C=CC(C)(C)O3)OC(C)(C)C=C2	none (no result: AI-2 QS modul, NTR1 ag, SUMO Mot1 rescue, AHR activator)
COC(=O)C1CN(C(=O)c2cccc(OC(F)F)c2)c2ccccc2O1 (stereo not drawn)	AHR activator 49
Cn1nnnc1Sc1ncnc2scc(-c3ccc(Cl)cc3)c12	none (no result: AI-2 QS modul)
CCCCCCc1cc2cc(C(=O)NCc3ccccc3)c(=N)oc2cc1O	none
CC(=O)Nc1ccc(NC(=O)CSc2ccc(-c3ccc(-n4ccnc4)cc3)nn2)cc1	GRIN3A LBD mod 17
CC(C)(C)N(Cc1ccccc1)C(=O)COC(=O)CSc1ccc([N+](=O)[O-])cc1	none
COC(=O)C1CN(C(=O)C(C)Oc2ccccc2Cl)c2ccccc2O1 (stereo not drawn)	none
O=C(Cc1nc(=O)c2ccccc2s1)Nc1ccccc1	GRIN3A LBD mod 18.0, AHR activator 50.0
CCC(Sc1nc2n[nH]c(C)c2c(=N)n1-c1cccc(Cl)c1)C(=O)NCCOC (stereo not drawn)	AHR activator 63.2
CC(=O)Nc1ccc(NC(=O)Nc2cc(C)cc(C)c2)cc1	GRIN3A LBD mod 29
Cc1ccc(C(C)NC(=O)c2cccs2)cc1 (stereo not drawn)	none
NS(=O)(=O)c1ccc(NC(CNS(=O)(=O)c2ccccc2)c2ccccc2)cc1 (stereo not drawn)	none
Cc1ccc(NS(=O)(=O)c2c(C(=O)N3CCCCCC3)c(C)n(C)c2C)c(C)c1	none
Oc1c(Br)cc(Br)cc1/C=N/c1nc2c(s1)CCCC2	H9c2 protect 59
